This is a sample that favours compounds with a hit; in the whole collection about 5.7% have one here.
B2AR arrestin – beta2AR (human) beta-arrestin recruitment activity. P07550. beta-arrestin recruitment to beta2AR, cell-based reporter. Potency, µM (highest dose often 46.1 µM), for the others: at the highest dose activation, most hits filed as activators. 0.02% of 330,000 active. AID 492947;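 also: 0% = DMSO controls and full agonism = EC100 isoproterenol or metaproterenol; nearly all actives have a fitted effect of over 65% in size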
Gal4-VP16 FLuc – inhibits Gal4-VP16 luciferase reporter, ROR gamma counter-screen; Potency, µM (doses to about 53.6 µM), for inactives: top-dose activity, negative = inhibition, actives largely listed as inhibitors; Drosophila S2 Gal4-VP16 UAS-luciferase, luminescence, 20 h; 3.5% of 310,000 active;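 also: Gal4-VP16 expression switched on by copper sulfate through the metallothionein promoter; nearly all actives have a fitted effect of over 50% in size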
NPSR antagonist – neuropeptide S receptor (human) antagonism, cAMP | 1% of 220,000 active | AID 1461 | Potency, µM (top dose mostly 38.3 µM), for inactives: at the top dose activity change, negative = inhibition, hits mostly inhibitors | CHO-NPSR cells, cAMP TR-FRET, antagonist mode | Q6W5P4; also: nearly all actives have a fitted effect of over 50% in size
RORg inh – ROR gamma (mouse) transcription inhibition; Potency, µM (top dose mostly 53.6 µM), for the others: top-dose activity change, negative = inhibition, most hits filed as inhibitors; Drosophila S2 Gal4-RORgamma UAS-luciferase reporter, 20 h; AID 2551; 5.4% of 310,000 active; P51450; also: nearly all actives have a fitted effect of over 60% in size
Target sequence (P51450 whole entry, looked up, the tested form may be a part): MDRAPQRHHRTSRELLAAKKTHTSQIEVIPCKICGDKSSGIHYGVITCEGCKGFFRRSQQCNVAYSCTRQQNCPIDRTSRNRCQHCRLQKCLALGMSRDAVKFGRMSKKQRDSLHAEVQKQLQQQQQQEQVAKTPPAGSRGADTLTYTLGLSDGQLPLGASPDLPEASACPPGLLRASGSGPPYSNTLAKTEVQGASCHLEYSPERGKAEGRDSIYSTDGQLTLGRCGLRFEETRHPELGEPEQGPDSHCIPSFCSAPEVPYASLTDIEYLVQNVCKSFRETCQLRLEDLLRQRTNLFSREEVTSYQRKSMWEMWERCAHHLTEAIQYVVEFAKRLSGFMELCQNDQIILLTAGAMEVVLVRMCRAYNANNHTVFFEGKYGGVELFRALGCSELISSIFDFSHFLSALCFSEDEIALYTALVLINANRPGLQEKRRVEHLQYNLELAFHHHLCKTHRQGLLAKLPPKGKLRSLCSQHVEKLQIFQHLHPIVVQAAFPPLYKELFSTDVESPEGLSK
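A Gal4/UAS one-hybrid system in insect cells: metallothionein-promoter Gal4–ROR gamma fusion plus Photinus luciferase reporter. Copper sulfate 700 uM final, 20 hr ambient incubation, luminescent detection after 10 min with reagent.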
The depositor's hits bear a star; ? = inconclusive; / = not tested or not shown; ! = not active in a repeat; [ ] = another dose, or the depositor's remark. Calls follow the shape of the dose curve; as a rule, active = well fitted curve in the direction sought with a large enough effect; inconclusive = small, poorly fitted or top-dose-only effect, or another doubt; inactive = no such curve, though single readings can be large; an effect the other way counts as inactive or inconclusive. Unless noted, % is scaled to controls: 0 for no effect and ±100 for the full control effect; potency is read from the fitted curve at half-maximal effect.

SMILES | B2AR arrestin | Gal4-VP16 FLuc | NPSR antagonist | RORg inh
Nc1nonc1-n1nnc(C(=O)N/N=C/c2cccs2)c1CSc1ccccc1 | 0.2% | 5.01µM* | / | ?
CC1(C)CC2(CC(c3ccccc3)Oc3cc(O)ccc32)NC(=S)N1 (centres undefined) | 3.8% | 8.91µM* | -6.4%[46.1 µM] | 8.91µM*
CCc1ccc(N2CC(C(=O)OCc3nc4ccsc4c(=O)[nH]3)CC2=O)cc1 (centres undefined) | 0.4% | / | / | /
O=C(NC(=S)NCCc1ccccc1)C1CCCCC1 | -3.5% | 3.98µM* | -31.3% | 2.82µM*
CC(=O)Nc1nnc(-c2ccc3c(c2)CCCC3)o1 | 0.3% | 3.55µM* | -12.0%[46.1 µM] | 7.08µM*
CCc1nnc(NC(=O)CN2CCCC(C)C2)s1 (centres undefined) | -0.7% | -4.5% | / | -19.7%
CCC(=O)O | / | 4.3% | / | 4.5%
CCOC(=O)c1sc(NC(=O)c2cc3ccccc3o2)nc1C | 0.1% | ? | -12.5% | 3.98µM*
O=C(NC1CCCCCC1)C(=S)NCCc1ccccc1 | -0.2% | 3.8% | -45.9% | 41.2%
Cc1ccc(N=Cc2cc(Br)cc(Cl)c2O)cc1 | 0.4% | -0.4% | -37.8% | 11.2µM*
CC(C)CNC(=S)Nc1ccccc1F | -0.7% | 4.47µM* | 11.8% | 6.31µM*
N#Cc1c(Nc2ccccc2C(F)(F)F)s[nH]c1=O | -0.6% | 11.2µM* | ? | 14.1µM*
CC1=NN(c2ccccc2)C(=O)C1N=Nc1ccc(N)cc1 (centres undefined) | -0.9% | 8.91µM* | -18.6%[46.1 µM] | 3.4%
CC(C)C(=O)NC(c1cccc([N+](=O)[O-])c1)c1ccc2cccnc2c1O (centres undefined) | -0.3% | 2.51µM* | / | 2.82µM*
Oc1c(Cl)cc(Cl)cc1C=Nc1cc(C(F)(F)F)ccc1N1CCc2ccccc2C1 | -1.8% | ? | ? | ?
CC(C)(C)c1ccc(OCC2CO2)cc1 (centres undefined) | / | 6.4% | / | 22.8%
CO/N=C(/C(=O)N[C@@H]1C(=O)N2C(C(=O)O)=C(COC(N)=O)CS[C@H]12)c1ccco1 | / | -1.4% | / | 16.6%
O=C(Nc1nnc(C2=COCCO2)o1)c1ccc(Br)cc1 | 1.1% | 0.501µM* | / | 0.794µM*
CN(C)C(=O)c1ccc(-c2cncnc2-n2ccnc2)cc1 | / | -1.1% | / | -0.9%
COc1ccc(N2C(=O)/C(=C/c3cccnc3)NC2=S)cc1 | -0.6% | 0.5% | -11.9% | -14.3%
CCc1cc2cc(C)cc(C)c2[nH]c1=S | 0.2% | -20.2% | 12.8% | 7.08µM*
CCN(CC)CCCC(C)n1c(-c2ccccc2)nc2c(NCCO)nc(C)nc21 (centres undefined) | / | -7.2% | / | -16.7%
CCS(=O)(=O)CCSc1nc2ccccc2s1 | -0.3% | 24.4% | -18.6%[46.1 µM] | 3.6%
O=C(Nc1nc2c(F)cc(F)cc2s1)c1ccccn1 | 0.6% | 2µM* | -52.0% | 0.224µM*
CSCC[C@H](NC(=O)[C@H](CO)NC(=O)[C@H](Cc1ccc(O)cc1)NC(=O)[C@@H](N)CO)C(=O)N[C@@H](CCC(=O)O)C(=O)N[C@@H](Cc1cnc[nH]1)C(=O)N[C@@H](Cc1ccccc1)C(=O)N[C@@H](CCCNC(=N)N)C(=O)N[C@@H](Cc1c[nH]c2ccccc12)C(=O)NCC(=O)N[C@@H](CCCCN)C(=O)N1CCC[C@H]1C(=O)N[C@H](C(=O)NCC(=O)N[C@@H](CCCCN)C(=O)N[C@@H](CCCCN)C(=O)N[C@@H](CCCNC(=N)N)C(=O)N[C@@H](CCCNC(=N)N)C(=O)N1CCC[C@H]1C(=O)N[C@H](C(=O)N[C@@H](CCCCN)C(=O)N[C@H](C(=O)N[C@@H](Cc1ccc(O)cc1)C(=O)N1CCC[C@H]1C(=O)N[C@@H](CC(N)=O)C(=O)NCC(=O)N[C@@H](C)C(=O)N[C@@H](CCC(=O)O)C(=O)N[C@@H](CC(=O)O)C(=O)N[C@@H](CCC(=O)O)C(=O)N[C@@H](CO)C(=O)N[C@@H](C)C(=O)N[C@@H](CCC(=O)O)C(=O)N[C@@H](C)C(=O)N[C@@H](Cc1ccccc1)C(=O)N1CCC[C@H]1C(=O)N[C@@H](CC(C)C)C(=O)N[C@@H](CCC(=O)O)C(=O)N[C@@H](Cc1ccccc1)C(=O)O)C(C)C)C(C)C)C(C)C | / | -0.1% | / | 0.7%
SMILES | B2AR arrestin | Gal4-VP16 FLuc | NPSR antagonist | RORg inh
Cc1onc(-c2ccccc2)c1C(=O)NNC(=O)c1ccccc1O | -0.4% | / | / | /
O=C(N/N=C/C=C/c1ccccc1[N+](=O)[O-])c1cccs1 | -0.1% | ? | -36.9% | ?
COc1cccc2c1C(=O)c1c(O)c3c(c(O)c1C2=O)C[C@@](O)(C(C)=O)C[C@@H]3O[C@H]1C[C@H](N)[C@H](O)[C@H](C)O1 | -0.7% | 6.31µM*! | ? | 2.51µM*
CC[C@]1(O)C[C@@H]2CN(CCc3c([nH]c4ccccc34)[C@](C(=O)OC)(c3cc4c(cc3OC)N(C=O)[C@H]3[C@@](O)(C(=O)OC)[C@H](C(=O)OC)[C@@]5(CC)C=CCN6CC[C@]43[C@H]65)C2)C1 | / | 4.5% | / | 43.5%
Cc1ccc(S(=O)(=O)ON2C(=O)c3cccc4cccc(c34)C2=O)cc1 | -0.3% | 6.8% | -5.8% | ?
Cc1ccc(-c2nn(-c3cccc(F)c3)cc2CN(Cc2nccn2C)C(C)C)o1 | -0.1% | ? | ? | 5.62µM*
OCC[C@H]1C[C@@H](O)[C@H](O)[C@]2(Cc3ccccc3CCO2)O1 | -0.2% | / | / | /
Cc1ccnc(NC(=O)c2sc3ccccc3c2Cl)c1 | -0.6% | 1.41µM* | -42.7% | 0.282µM*
O=c1c(-c2cc(F)cc(F)c2)nc2cnc(N3CCNCC3)nc2n1-c1ccccc1 | / | -6.6% | / | -5.6%
O=C(c1ccco1)N1CCC2(CCCN(Cc3ccncc3)C2)CC1 | / | -8.1% | / | -22.4%
Clc1cccc(/C=N/Nc2nc(Cl)nc3ccccc23)c1 | -1.2% | -1.9% | -22.0%[46.1 µM] | 2µM*
CC(C)(C)c1ccc(OCC(=O)N/N=C/c2cc(Br)ccc2OC(=O)c2ccco2)cc1 | -0.5% | 1.26µM* | ? | 0.251µM*
CCN(CCCNC(=O)C1c2ccccc2C(=O)N(CCOC)C1c1ccc(F)cc1)Cc1ccccc1 (centres undefined) | 0.0% | 8.1% | 10µM* | -8.7%
C=C(C)CNC(=S)N/N=C(\C)c1ccc(-n2ccnc2)cc1 | 0.1% | 7.94µM* | -5.8%[46.1 µM] | 6.31µM*
Nn1cnnc1N/N=C/c1ccc(Cl)c([N+](=O)[O-])c1 | 0.3% | ? | 14.8% | ?
O=CN1CCN(C(=S)NC(=O)c2ccc(Cl)cc2)CC1 | 0.4% | / | / | /
Cc1[nH]c(=S)c(C#N)c(C)c1Cc1ccccc1 | 0.5% | 8.91µM* | 1.1% | 3.55µM*
CCC(C)(C)NC(=S)Nc1ccccc1C | -0.1% | 11.2µM* | -42.0% | 3.98µM*
Cc1ccn2c(NC(=O)c3ccccc3)c(-c3cccs3)nc2c1 | -0.7% | 6.7% | -12.6%[46.1 µM] | -1.1%
COCCNc1nc2c(c(=O)n(C)c(=O)n2C)n1Cc1cccc(C(F)(F)F)c1 | -0.1% | 3.16µM* | -8.7%[46.1 µM] | -13.6%
Cc1c(C(=O)N/N=C/c2ccccc2)[nH]c2ccc(Cl)cc12 | -0.5% | ? | -11.6% | 17.8µM*
COC(=O)c1ccc2c(=O)n(CCN3CCOCC3)c(=S)[nH]c2c1 | -0.1% | 9.1% | 3.2%[46.1 µM] | -18.7%
COc1ccc(S(=O)(=O)Nc2cc(C)c(O)cc2C(C)C)cc1 | -0.8% | 23.1%[0.365 µM] | -13.9%[46.1 µM] | ?
O=C(N/N=C/c1cc(Cl)ccc1O)c1ccncc1 | -0.4% | ? | 1.7% | 3.16µM*
COC(=O)Cc1cc(=O)[nH]c(Nc2nc3ccccc3o2)n1 | -0.4% | ? | 13.7%[46.1 µM] | -27.1%
SMILES | B2AR arrestin | Gal4-VP16 FLuc | NPSR antagonist | RORg inh
CCOc1ccc(NC(=S)NC23CC4CC(CC(C4)C2)C3)cc1 | -0.4% | 2.82µM* | / | 3.16µM*
O=C(NCc1ccco1)c1ccc2ccccc2c1 | -0.1% | 10µM* | 2.8%[46.1 µM] | ?
N/C(=N\c1nc2ccccc2o1)NC(=O)c1ccc(F)cc1 | -0.6% | 5.62µM* | -4.7%[46.1 µM] | 2.51µM*
COc1ccc(N2CC(C(=O)Nc3ccc([N+](=O)[O-])cc3Br)CC2=O)cc1 (centres undefined) | -0.3% | -9.8% | / | 15.0%
Cc1ccc2nc(N3C(=O)CNC3=S)sc2c1 | ? | 3.55µM* | ? | 1µM*
Cc1ccc(C#N)cc1 | / | -1.3% | / | 20.3%
CC(C)(Sc1cc(C(C)(C)C)c(O)c(C(C)(C)C)c1)Sc1cc(C(C)(C)C)c(O)c(C(C)(C)C)c1 | -0.1% | 1.5% | 9.6% | -6.2%
CC1CCN(C(=O)/C(=C\c2cccs2)NC(=O)c2ccccc2)CC1 | -0.2% | 17.8µM* | 9.5% | 2.82µM*
IC(I)I | / | 6.3% | / | 3.2%
COc1ccc(N2C(=O)c3ccc(C(=O)Nc4ccc(NC(C)=O)cc4)cc3C2=O)cc1 | -0.4% | -1.3% | / | 3.4%
O=C(Nc1cccc(F)c1)N1CC[C@@]2(CCCN(C(=O)c3ccco3)C2)C1 | / | 6.3% | / | -2.6%
COc1ccc(CSCC(=O)Nc2ccccc2)cc1[N+](=O)[O-] | 0.4% | 7.3% | / | ?
Cc1ccccc1-c1cc(Nc2ccc(F)cc2)ncn1 | / | 16.2% | / | 10.7%
O=C(N/N=C/c1ccoc1)c1cc(Br)ccc1O | -0.1% | 3.98µM* | / | 3.55µM*
C=CCC(c1ccccc1)N(C(C)=O)c1ccco1 (centres undefined) | -0.1% | -9.0%[10 µM] | 9.8% | 38.4%
c1ccc2c(c1)ncn2-c1ncnc2sc3c(c12)CCCC3 | 0.2% | -1.6% | -21.7%[46.1 µM] | ?
CN(CCc1cn[nH]c1)Cc1nc(C(c2ccccc2)c2ccccc2)no1 | 0.4% | ? | 7.7% | 10µM*
CCN1C(C)=C(C(=O)OC(C)C)C(c2ccccc2Cl)C(C(=O)O)=C1C(=O)O (centres undefined) | / | -11.6% | / | ?
O=C(Oc1c(CN2CCOCC2)cc(Cl)c2cccnc12)c1ccc(F)cc1 | 8.3% | -15.4% | 5.01µM* | -5.4%
